# Measurements published in PubChem BioAssay.
# Several values for one entry are separate records, joined by “and”; a condition that tells them apart may be missing. Equal values may be shown once. Inconclusive results are not listed. Activity calls are given as the source filed them. Unless noted, no cut-off is given here; in the data, nearly all actives have AC50 up to about 30 µM.
# Legend:
# [1] = viability loss in pontine glioma line – cell-based, SU-DIPG-XIII, MIPE4.0, CellTiter-Glo, qHTS, dose response (AID 1347061; cut-off not given, nearly all actives have AC50 up to about 37 µM;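 note: cells exposed to compound for 48 hours before readout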); conditions: CellTiter-Glo ATP luminescence
# [2] = viability loss in pontine glioma line – cell-based, JHH-DIPG-1, MIPE4.0, CellTiter-Glo, qHTS, dose response (AID 1347062; cut-off not given, nearly all actives have AC50 up to about 27 µM;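 for AC50: cells exposed to compound for two days before readout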); conditions: JHH-DIPG-1 viability, CellTiter-Glo ATP luminescence
# [3] = viability loss in pontine glioma line – cell-based, SU-DIPG-IV, MIPE4.0, CellTiter-Glo, qHTS, dose response (AID 1347063); conditions: CellTiter-Glo ATP luminescence;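 note: compound exposure lasted 48 hours before the viability readout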
# [4] = JHH-DIPG-1 glioma cell viability, MIPE5.0 library, CellTiter-Glo luminescence, qHTS (AID 1347067; cut-off not given, nearly all actives have AC50 up to about 26 µM;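 note: cells exposed to compound for 48 hours before readout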); conditions: JHH-DIPG-1 glioma viability, CellTiter-Glo ATP luminescence
# [5] = viability loss with induced miR-34 in A549 – imaging, A549 dox-inducible miR-34, nuclei and caspase counts, primary screen (AID 1347080;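 active = compounds whose cell count with miR-34 switched on is under 0.7 times the count with it off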); conditions: A549 miR-34 inducible, Hoechst nuclei count, 48 h
# [6] = growth inhibition of DIPG cells – cell-based, MIPE4.0 library, CellTiter-Glo luminescence, qHTS (AID 1347066); conditions: SU-DIPG-VI viability, CellTiter-Glo ATP luminescence;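 note: cells exposed to compound for 48 hours before readout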
# [7] = growth inhibition of DIPG cells – cell-based, MIPE5.0 library, qHTS (AID 1347068; cut-off not given, nearly all actives have IC50 up to about 30 µM;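 for IC50: cells exposed to compound for 48 hours before viability readout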); conditions: SU-DIPG-XXV viability
# [8] = growth inhibition, single agent or in combination, cell-based, chromothripsis tumors, cisplatin or BGB combos (AID 1671449; in the data active = inhibition above about 80%;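 note: cells exposed for 96 hours; 0% = vehicle DMSO and 100% = killing by high DMSO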); conditions: LFS_MB_P medulloblastoma cells
# [9] = growth inhibition, single agent and combos, cell-based, chromothripsis tumors, cisplatin or BGB combos (AID 1671450; in the data active = inhibition above about 80%;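 note: cells exposed to compound for four days; 0% = vehicle DMSO and 100% = cell killing by high DMSO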); conditions: HDN33 neuroblastoma cells, stronger effect = higher value
# [10] = growth inhibition, single agents and combos, ICB984, cell-based, cisplatin or BGB combos, synergistic combos for chromothripsis tumors (AID 1671451; call rule not given here;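 note: cells exposed for 96 hours before readout; 0% = vehicle DMSO and 100% = killing by high DMSO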); conditions: ICB984 medulloblastoma cells, drug combinations, stronger effect = higher value
# [11] = growth inhibition, single agents and combos, HTB85, cell-based, BGB or cisplatin IC20 combos, synergistic combos for chromothripsis tumors (AID 1671453; in the data active = inhibition above about 80%;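 note: cells exposed for 96 hours before readout; 0% = vehicle DMSO and 100% = high DMSO killing control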); conditions: HTB85 osteosarcoma cells, drug combinations, stronger effect = higher value
# [12] = growth inhibition, MDA-MB-436, cell-based, BGB or cisplatin combos, synergistic combos for chromothripsis tumors (AID 1671458; call rule not given here;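 note: cells exposed for 96 hours; 0% = vehicle DMSO and 100% = killing by high DMSO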); conditions: MDA-MB-436 breast carcinoma growth inhibition, drug combinations, stronger effect = higher value
# [13] = BT084 cell growth, single and combined drugs, ICGC_MB145, cisplatin and BGB IC40 combos (AID 1671461; in the data active = inhibition above about 80%;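 note: cells exposed to drugs for 96 hours; 0% = vehicle DMSO and 100% = high DMSO full killing control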); conditions: BT084 medulloblastoma cells, drug combinations, stronger effect = higher value
# [14] = RCMB18 cell growth, single agent and combined, cisplatin and BGB IC40 combos (AID 1671462; in the data active = inhibition above about 80%;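 note: cells exposed to compound for four days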); conditions: RCMB18 medulloblastoma cells, stronger effect = higher value
# [15] = CRL1545 cell growth, single agent and combined, cisplatin and BGB IC20 combos (AID 1671464; in the data active = inhibition above about 80%;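 note: cells exposed to compound for 96 hours before readout; 0% = vehicle DMSO and 100% = high DMSO killing control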); conditions: CRL1545 osteosarcoma cells, stronger effect = higher value
# [16] = MELAS cybrid and Rieske KO viability enhancers – cell-based, MELAS cybrids, Rieske KO mouse fibroblasts, CellTiter-Glo, primary screen (AID 1508586;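 active = mean z-score across replicates of 1.96 or higher in either the MELAS or the Rieske mutant cell line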;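 note: z relative to plate mean and SD of compound and empty wells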); conditions: low glucose
# [17] = viability loss in pontine glioma line – cell-based, SU-DIPG-XIII, MIPE5.0, CellTiter-Glo, qHTS, dose response (AID 1347064; cut-off not given, nearly all actives have AC50 up to about 23 µM;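 note: cells exposed to compound for 48 hours before the viability read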); conditions: CellTiter-Glo ATP luminescence
# [18] = viability loss in pontine glioma line – cell-based, SU-DIPG-XXV, MIPE5.0, CellTiter-Glo, qHTS, dose response (AID 1347065; cut-off not given, nearly all actives have AC50 up to about 26 µM;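 note: cells exposed to compound for 48 hours before ATP readout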); conditions: CellTiter-Glo ATP luminescence
# [19] = stronger effect = lower value, cell number ratio, induced over uninduced
# [20] = measured here: relative caspase fold change +Dox/-Dox
# [21] = measured here: total cells with miR-34 induction, stronger effect = lower value
# [22] = measured here: total cells without miR-34 induction
# [23] = measured here: with BGB IC20 combination, at 0.5 µM
# [24] = measured here: with cisplatin IC20 combination, at 0.5 µM
smiles,measurement,setting,value
COC(=O)N[C@H](C(=O)N1CCC[C@H]1c1ncc(-c2ccc(-c3ccc(-c4cnc([C@@H]5CCCN5C(=O)[C@@H](NC(=O)OC)C(C)C)[nH]4)cc3)cc2)[nH]1)C(C)C,outcome,[1],inactive
same,outcome,[2],inactive
same,AC50,[3],26.4 µM (active)
same,AC50,[4],23.5 µM (active)
CC1(C)C(=O)N(CCN2CCC(C(=O)c3ccc(F)cc3)CC2)c2ccccc21,outcome,[1],inactive
same,outcome,[2],inactive
same,outcome,[3],inactive
same,fold change,[5]; [19],0.986 (inactive)
same,fold change,[5]; [20],1.27
same,cell count,[5]; [21],7420
same,cell count,[5]; [22],7530
CCC(CC)[C@H](NC(C)=O)[C@@H]1[C@H](O)[C@@H](C(=O)O)C[C@H]1N=C(N)N,outcome,[1],inactive
same,outcome,[2],inactive
same,outcome,[3],inactive
same,outcome,[6],inactive
CC(C)OC(=O)[C@H](C)N[P@](=O)(OC[C@H]1O[C@@H](n2ccc(=O)[nH]c2=O)[C@](C)(F)[C@@H]1O)Oc1ccccc1,outcome,[1],inactive
same,outcome,[2],inactive
same,outcome,[3],inactive
same,outcome,[6],inactive
same,AC50,[4],2.63 µM (active)
same,outcome,[7],inactive
same,inhibition,"[8]; at 0.5 µM, stronger effect = higher value",-27.6% (inactive)
same,inhibition,"[8]; measured here: combination with BGB IC20, at 0.005 µM",-8.86%
same,inhibition,"[8]; measured here: combination with BGB IC40, at 0.005 µM",-29.9%
same,inhibition,"[8]; measured here: combination with BGB IC40, at 0.05 µM",-32.6%
same,inhibition,"[8]; measured here: combination with cisplatin, at 0.5 µM, stronger effect = higher value",-25.8%
same,inhibition,"[8]; measured here: combination with cisplatin, at 5 µM, stronger effect = higher value",-29.3%
same,inhibition,"[9]; BGB combo, at 5 µM",-36.1%
same,inhibition,[9]; at 0.5 µM,-7.68% (inactive)
same,inhibition,"[9]; cisplatin combo, at 5 µM",-4.94%
same,inhibition,[9]; [23],-9.88%
same,inhibition,[9]; [24],5.66%
same,inhibition,"[9]; single agent, at 5 µM",-12.1%
same,inhibition,"[10]; BGB IC20 combo, at 0.005 µM",-18%
same,inhibition,"[10]; BGB IC40 combo, at 0.005 µM",-9.03%
same,inhibition,"[10]; BGB IC40 combo, at 0.05 µM",-19.6%
same,inhibition,[10]; at 0.5 µM,-6.96% (inactive)
same,inhibition,"[10]; cisplatin combo, at 0.05 µM",-25.8%
same,inhibition,"[10]; cisplatin combo, at 0.5 µM",-2.19%
same,inhibition,"[10]; cisplatin combo, at 5 µM",-12.1%
same,inhibition,"[10]; measured here: 5 uM single agent, at 5 µM",-20.9%
same,inhibition,[11]; at 0.5 µM,14.1% (inactive)
same,inhibition,"[11]; measured here: with BGB IC20, at 0.5 µM",45.6%
same,inhibition,"[11]; measured here: with BGB IC20, at 5 µM",9.23%
same,inhibition,"[11]; measured here: with cisplatin IC20, at 0.5 µM",-3.56%
same,inhibition,"[11]; measured here: with cisplatin IC20, at 5 µM",2.16%
same,inhibition,"[11]; single agent, at 5 µM",7.57%
same,inhibition,[12]; at 0.5 µM,-14.4% (inactive)
same,inhibition,"[12]; measured here: BGB combination, at 0.5 µM",-6.51%
same,inhibition,"[12]; measured here: BGB combination, at 5 µM",-8.4%
same,inhibition,"[12]; measured here: cisplatin combination, at 0.5 µM",-26.3%
same,inhibition,"[12]; measured here: cisplatin combination, at 5 µM",-27.6%
same,inhibition,[13]; at 0.5 µM,-5.65% (inactive)
same,inhibition,"[13]; cisplatin combination, at 0.5 µM",-1.58%
same,inhibition,"[13]; cisplatin combination, at 5 µM",-68.9%
same,inhibition,"[13]; measured here: BGB IC40 combination 0.05 uM, at 0.05 µM",-37.9%
same,inhibition,"[13]; single agent, at 5 µM",12.2%
same,inhibition,[14]; at 0.5 µM,-12.6% (inactive)
same,inhibition,"[14]; cisplatin combo, at 5 µM",-10.4%
same,inhibition,"[14]; measured here: BGB IC40 combination, at 0.05 µM",-14.6%
same,inhibition,"[14]; measured here: combination with cisplatin, at 0.5 µM",5.31%
same,inhibition,"[14]; single agent, at 5 µM",-3.36%
same,inhibition,[15]; at 0.5 µM,22.4% (inactive)
same,inhibition,[15]; [23],2.82%
same,inhibition,[15]; [24],31.1%
same,inhibition,"[15]; single agent, at 0.05 µM",-4.05%
same,inhibition,"[15]; single agent, at 5 µM",-21.1%
NC(N)=Nc1nc(CSCCC(N)=NS(N)(=O)=O)cs1,outcome,[1],inactive
same,outcome,[2],inactive
same,outcome,[3],inactive
same,outcome,[6],inactive
same,fold change,[5]; [19],0.921 (inactive) and 0.901 (inactive) and 0.846 (inactive)
same,fold change,[5]; [20],1.73 and 0.639 and 1.03
same,cell count,[5]; [21],9300 and 8340 and 7700
same,cell count,[5]; [22],10100 and 9260 and 9100
same,z-score,"[16]; MELAS cybrid survival, CellTiter-Glo 48 h, stronger effect = higher value",0.605 (inactive) and -0.262 (inactive)
same,z-score,"[16]; Rieske KO mouse fibroblast survival, CellTiter-Glo 72 h",-0.158 and 0.443
O=C(Nc1ncc(SCCN2CCCC2)s1)[C@]1(c2ccc(S(=O)(=O)C3CC3)cc2)C[C@H]1C1CCCCC1,outcome,[1],inactive
same,AC50,[2],14.8 µM (active)
same,AC50,[17],16.6 µM (active)
same,AC50,[18],9.34 µM (active)
same,AC50,[6],20.9 µM (active)
same,AC50,[4],11.8 µM (active)
same,IC50,[7],20.9 µM (active)
